Bioassay records from PubChem BioAssay.
PfG6PD inh: PfG6PD (Plasmodium falciparum) enzyme inhibition; hit rate 0.78% among 350,000; AID 504690; PfGluPho enzyme, NADPH resazurin-diaphorase fluorescence; inhibition, % at 20 µM;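 active means inhibition reaching at least a set limit at 20 µM in the primary screen, cut at about 59% in these data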
APOBEC3G inh: inhibitors of human APOBEC3G DNA deaminase | Q9HC16 | recombinant A3G, ssDNA deamination FAM/TAMRA fluorescence | inhibition, % at 20 µM | hit rate 0.28% among 330,000;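 active means inhibition of at least 40% at 20 µM, with no more than 30% in the related APOBEC3A deaminase screen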
Yeast superoxide: yeast age-related superoxide inhibition as caloric restriction mimetic. S. cerevisiae aged cells, superoxide DHE fluorescence; hits give low values. superoxide response (% of plate mean), % at 10 µM. hit rate 0.18% among 330,000;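 active means superoxide response under a set limit, about three screen SD below normal, cut at about 65% in these data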;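 further: yeast aged for seven days with compound at 30 °C before DHE staining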
M18AAP inhibitor: blocks P. falciparum M18 aspartyl aminopeptidase; recombinant PfM18AAP, H-Glu-NHMec fluorogenic cleavage; inhibition, % at 7.35 µM; hit rate 1.2% among 290,000; AID 1822;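 active means inhibition above the campaign mean inhibition over all tested compounds plus 3 SD, cut at about 28% in these data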
A3A deaminase: human APOBEC3A DNA deaminase inhibition; recombinant A3A, FAM/TAMRA ssDNA deamination fluorescence; hit rate 0.41% among 330,000; inhibition, % at 20 µM;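 active means at least 40% inhibition at 20 µM here, with at most 30% in a related deaminase screen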
Target sequence (P31941 whole entry, looked up): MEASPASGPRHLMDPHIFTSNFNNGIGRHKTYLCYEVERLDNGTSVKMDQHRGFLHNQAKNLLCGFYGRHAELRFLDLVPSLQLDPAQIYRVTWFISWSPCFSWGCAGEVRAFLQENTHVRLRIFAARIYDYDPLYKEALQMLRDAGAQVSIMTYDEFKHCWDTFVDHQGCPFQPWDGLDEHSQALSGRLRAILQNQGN
PfGluPho conf: confirmation of Plasmodium falciparum G6PD inhibitors; shares compounds with PfG6PD inh; recombinant PfGluPho, NADPH-diaphorase-resazurin fluorescence; inhibition, % at 20 µM; hit rate 34% among 2,400;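 active means inhibition of at least 50% at 20 µM in any single replicate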
Diaphorase 10uM: counter-screen for P. falciparum G6PD inhibitors: diaphorase inhibitors, oxidizers; shares compounds with PfG6PD inh; diaphorase-coupled resazurin reduction, fluorescence, NADPH 10 uM; inhibition, % at 20 µM; hit rate 39% among 820;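 active means average inhibition reaching 50% or more with the compound at 20 µM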;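 further: resorufin red fluorescence formed as diaphorase reduces resazurin using NADPH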
Diaphorase 30uM: counter-screen for P. falciparum G6PD inhibitors: diaphorase inhibitors, oxidizers; hit rate 29% among 820; shares compounds with PfG6PD inh; inhibition, % at 20 µM; Diaphorase/resazurin coupled assay, resorufin fluorescence, 30 uM NADPH;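 active means inhibition averaging 50% or more, tested at 20 µM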
Hits are given with their value; i = inactive; nt = no result given. Most compounds without a hit are left out; they make up all but 2.4% or so of the library.

SMILES | PfG6PD inh | APOBEC3G inh | Yeast superoxide | M18AAP inhibitor | A3A deaminase | PfGluPho conf | Diaphorase 10uM | Diaphorase 30uM
c1ccc(-c2nc(N3CCOCC3)s[n+]2-c2ccccc2)cc1 | 59.1 | i | i | i | i | 72.8 | i | i
O=C1NC(=O)N(c2ccc3c(c2)OCO3)C(=O)/C1=C/c1cccs1 | 67.2 | i | i | i | i | i | nt | nt
CN=C1CN(O)C(c2ccccc2)c2cc(Cl)ccc2N1 (stereo not given) | i | nt | nt | nt | nt | nt | nt | nt
O=C(c1cc([N+](=O)[O-])ccc1N1CCNCC1)N1CCOCC1 | i | i | i | i | i | nt | nt | nt
COP(=S)(OC)SCn1nnc2ccccc2c1=O | i | nt | nt | nt | nt | nt | nt | nt
O=C(O)CC1OCC=C2CN3CCC45C6=CC(=O)C(=O)C([N+](=O)[O-])=C6NC4C1C2CC35 (stereo not given) | 106.9 | nt | i | i | nt | 105.2 | 91.2 | 96.5
CC1[C@H]2Cc3ccc(O)cc3[C@]1(C)CCN2C (stereo not given in full) | i | nt | nt | nt | nt | nt | nt | nt
O=C(c1cc(-c2ccc(Cl)cc2)n(-c2ccc(Cl)cc2Cl)n1)N1CCOCC1 | 82.4 | i | i | i | i | i | nt | nt
CN1CC[C@@]2(C)c3cc(O)ccc3N(C)[C@@H]12 | 83.2 | nt | nt | nt | nt | 103.6 | 74.3 | i
Nc1ccc(C2(c3ccc(N)cc3)c3ccccc3-c3ccccc32)cc1 | i | i | i | i | i | nt | nt | nt
c1cc2c(cc1N1CCCCC1)C1CC2CCN1 (stereo not given) | i | nt | nt | nt | nt | nt | nt | nt
Nc1ccc2c3c(cccc13)-c1ccccc1-2 | 79.5 | nt | nt | nt | nt | 81.7 | i | i
